# An excerpt weighted towards active compounds, which were near 3% of everything screened.
# IkB signaling: IkB Signaling | Potency, µM (highest dose often 57.1 µM), for inactives: at the top dose IkBa stabilization activation | ABC-DLBCL IkBa-CBG/CBR dual luciferase ratio, 4 h; response scale: scaled: untreated 0%, proteasome inhibitor 100% | actives 0.04% (n = 110,000); active = well fitted curve in the direction sought with a large enough effect in the signal ratio, not every such curve was filed as active; inconclusive = small, poorly fitted or top-dose-only effect, or a change in a side signal; the % refers to the signal ratio;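 also: the direction sought is a rising ratio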
#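 Curves were fitted separately to fusion (green), unfused (red) and ratio luminescence, then classed by r2, magnitude and activity. Cells: OCI-Ly3, 4 h compound plus doxycycline at 37C; 10 uM MG-132 defined full response.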
# CRE-bla Fsk: Cell signaling CRE-BLA (Fsk stim) | CHO CRE-bla reporter (cAMP response element driving beta-lactamase), forskolin EC10, beta-lactamase ratio | Potency, µM (doses to about 38.2 µM), inactives show at the highest dose activity change, negative = inhibition, actives largely listed as activators | actives 2.5% (n = 71,000) | AID 662, 2007; active = well fitted activation curve with a large enough effect in the signal ratio, with a control signal flat, not every such curve was filed as active; inconclusive = small, poorly fitted or top-dose-only effect, or effect the other way, or a change in a side signal; the % refers to the signal ratio; also: % of control where 0% means no effect
#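 qHTS titration format; CRE-bla CHO reporter; stimulus EC10 NKH 477, a water-soluble forskolin. Read: CCF4 460/530 nm ratio. Potency expressed as AC50 for activators or inhibitors.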
# Imprint erasure: qHTS Assay for Compounds that Induce Erasure of Genomic Imprints; mouse ES Peg3-LacZ reporter, beta-gal luminescence, 40 h; Potency, µM (top dose mostly 60.7 µM), for inactives: at the top dose activity change, positive = activation, actives largely listed as activators; actives 0.02% (n = 110,000); AID 1948, 2009
#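 Each well holds 300 Peg3LacZ-Neo (maternal) female ES cells incubated 40 h at 37C, 5% CO2. LacZ is measured by BetaGlo luminescence, with AC50 and maximum efficacy derived from dose-response curves.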
# p53ts 32C kill: qHTS Screen for Compounds that Selectively Target Cancer Cells with p53 Mutations: Cytotoxicity of p53ts Cells at the Permissive Temperature; Potency, µM (highest dose often 46.1 µM), for inactives: top-dose activity change, negative = cytotoxicity, most hits filed as cytotoxic; actives 0.93% (n = 130,000); AID 924, 2007; H1299-p53A138V at 32C, ATP luminescence viability, 24 h;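 also: 0% = DMSO and -100% = full killing by reference compound; nearly all actives have a fitted effect of over 55% in size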
#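 H1299-p53 A138V cells (temperature-sensitive p53) exposed 24 h to up to 46 uM compound at 32C, where p53 is wild-type in conformation. Viability read as ATP luminescence and normalised to DMSO and 100 uM tamoxifen. AC50 fitted with the Hill equation.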
# p53ts 39C kill: qHTS Screen for Compounds that Selectively Target Cancer Cells with p53 Mutations: Cytotoxicity of p53ts Cells at the Nonpermissive Temperature. H1299-p53A138V viability at 39C, ATP luminescence, 24 h. Potency, µM (highest dose often 46.1 µM), for the others: at the top dose activity change, negative = cell killing, usual class: cytotoxic. actives 1.5% (n = 130,000). AID 902, 2007; also: % is scaled to controls: 0 for no effect and ±100 for the full control effect; nearly all actives have a fitted effect of over 55% in size
# * hit, by the source's call; ? = inconclusive; . = not tested or not shown; [ ] = another dose, or the depositor's remark. Unless noted, calls follow the shape of the dose curve; as a rule, active = well fitted curve in the direction sought with a large enough effect; inconclusive = small, poorly fitted or top-dose-only effect, or another doubt; inactive = no such curve, though single readings can be large; an effect the other way counts as inactive or inconclusive. Potency is read from the fitted curve at half-maximal effect.
SMILES,IkB signaling,CRE-bla Fsk,Imprint erasure,p53ts 32C kill,p53ts 39C kill
COc1ccc(NC(=O)CCn2c(-c3ccc(F)cc3)cc(C(C)=O)c2C)c(OC)c1,0%,.,-15%[10.9 µM],3%,26%
CCOc1ncccc1C(=O)NCC1COc2ccccc2O1 (centres undefined),-3%,4µM*,-3%,-2%,-17%
CCCOc1ccc(C(=O)Nc2cccc(NC(=O)c3ccc(Cl)cc3Cl)c2)cc1,?,.,-13%[10.9 µM],?,7.9µM*
COc1ccccc1NC(=O)CN1C(=O)CC(c2ccc(C)c(C)c2)=Nc2ccccc21,?,.,-13%[10.9 µM],?,?
Cc1ccn2cc(C(=O)Nc3ccc4c(c3)OCCO4)nc2c1,?,12%,-32%,13µM*,13µM*
Cc1c(Cl)cccc1NC(=O)COCc1cc(-c2ccc3c(c2)OCO3)on1,.,.,.,6%,.
Cc1c2cnn(CC(=O)N3CCCCC3)c(=O)c2c(C)n1Cc1ccc(Cl)cc1,?,.,-4%[10.9 µM],7%,-11%
CN(C)c1ccc(NC(=O)c2cc3c(=O)n4ccccc4nc3n2C)cc1,-2%,10µM*,-12%,-10%,-8%
COc1cccc(-n2c(=O)c3c4c(sc3n(Cc3ccccc3C#N)c2=O)CCCC4)c1,1%,.,-3%[10.9 µM],5%,23%
O=C(COc1ccccc1Cl)Nc1nc2c(s1)CCCC2,-2%,.,-14%[10.9 µM],-15%,-18%
Cc1ccccc1CNC(=O)c1ccc(Cn2c(SCc3ccccc3)nc3cccnc32)cc1,.,.,.,9%,.
Cn1c(=O)n(Cc2ccccc2)c(=O)c2c1nc1n2CCN1c1ccccc1,2%,.,2%[10.9 µM],2%,?
CC(C)(C)c1ccc(OCC(=O)NCC2(N3CCOCC3)CCCCC2)cc1,?,.,-11%[10.9 µM],?,16µM*
Cn1c(=N)c(S(=O)(=O)c2ccccc2)cc2c(=O)n3ccccc3nc21,0%,2µM*,4%,2%,10%
C=C[C@@]1(C)C=C2CC[C@@H]3[C@](C)(CCC[C@@]3(C)C(=O)O)[C@H]2CC1,0%[11.4 µM],?,.,.,.
COc1ccc(NC(=O)CN2C(=O)COc3ccc(S(=O)(=O)N4CCCCC4)cc32)cc1Cl,1%,.,-12%[10.9 µM],19%,-5%
CCOc1ccc(N(CC)C(=O)Cn2cnc3sc(C)c(S(=O)(=O)N4CCN(c5ncccn5)CC4)c3c2=O)cc1,3%,.,-5%[10.9 µM],13%,-3%
COC(=O)c1ccc(CSc2nc(N)cc(N)n2)cc1,-1%,?,-20%,13µM*,?
CCn1cc(SCC(=O)NCc2ccc3c(c2)OCO3)c2ccccc21,?,-3%,-90%,5µM*,5µM*
CCc1nc(NCc2ccco2)c2oc3ccccc3c2n1,0%,4µM*,-27%,-7%,-8%
COc1cc(C(=O)NCc2cn3cccc(C)c3n2)cc(OC)c1OC,5%,13µM*,-9%,-9%,-9%
COc1ccc(-c2cc(C(=O)NCCc3ccccc3)c3c(-c4ccccc4)[nH]nc3n2)cc1,?,.,-5%[10.9 µM],?,13µM*
CC(C)c1ccc2c(c1)CC[C@@H]1[C@@](C)(CN)CCC[C@]21C,.,.,-6%,1%,-11%
NC(=O)c1ccccc1N/C=C/C(=O)c1ccccc1,?,-4%,-87%,5µM*,10µM*
CCOC(=O)Nc1sc(C(=O)N(CC)CC)c(C)c1C(=O)OCC,4%,4µM*,-20%,7%,4%
Cc1cccc(-c2nc3scc(CCNS(=O)(=O)c4ccc5c(c4)OCCO5)n3n2)c1,-1%,.,-7%[10.9 µM],3%,-13%
CCCc1c(OCCCOc2ccc(OCC(=O)O)cc2)ccc(C(C)=O)c1O,0%,2.5µM*,5%,8%,10%
COCCn1c(=O)c(-c2ccc(OC)cc2)nc2cnc(N3CCNCC3)nc21,-1%[11.4 µM],?,.,-17%,-22%
O=C(CCC1CCCC1)Nc1ccc(OCC(=O)N2CCOCC2)cc1,.,.,.,7.9µM*,?
COc1cc(OC)cc(-c2cc3nc4c(c(N5CCN(c6ncccn6)CC5)n3n2)CCCC4)c1,1%,3.2µM*,-13%,12%,-11%
